The results in this text go back to PubChem BioAssay (NCATS).

SMILES strings stand for the structures. Values without a mark were called inactive. Inconclusive results are not listed. Active and inactive are the calls of the source. Unless noted, calls come from the whole dose curve; as a rule, active = well fitted curve in either direction with a large enough effect (not every such curve was filed as active); inconclusive = small, poorly fitted or top-dose-only effect, or another doubt; inactive = flat fitted curve, though single readings scatter.

The target in experiment [1] is Lysosomal acid glucosylceramidase (Homo sapiens) (UniProt P04062). Put plainly: Glucocerebrosidase-p2 (AID 348; in the data active = potency below about 10 µM; note: potency is the fitted concentration of half-maximal effect). Particulars: purified GBA, blue fluorogenic substrate, 40 min. Put shortly: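 Normal human glucocerebrosidase (0.2 nM) with blue fluorogenic substrate (80 uM final) in citrate/phosphate pH 5.9 with 10mM sodium taurocholate, 0.01% tween-20; 40 min RT, NaOH/glycine stop; fluorescence Ex 365/Em 440; AC50 from a titration from 0.6 nM upwards.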
Sequence of Lysosomal acid glucosylceramidase (Homo sapiens) (P04062 whole entry, looked up): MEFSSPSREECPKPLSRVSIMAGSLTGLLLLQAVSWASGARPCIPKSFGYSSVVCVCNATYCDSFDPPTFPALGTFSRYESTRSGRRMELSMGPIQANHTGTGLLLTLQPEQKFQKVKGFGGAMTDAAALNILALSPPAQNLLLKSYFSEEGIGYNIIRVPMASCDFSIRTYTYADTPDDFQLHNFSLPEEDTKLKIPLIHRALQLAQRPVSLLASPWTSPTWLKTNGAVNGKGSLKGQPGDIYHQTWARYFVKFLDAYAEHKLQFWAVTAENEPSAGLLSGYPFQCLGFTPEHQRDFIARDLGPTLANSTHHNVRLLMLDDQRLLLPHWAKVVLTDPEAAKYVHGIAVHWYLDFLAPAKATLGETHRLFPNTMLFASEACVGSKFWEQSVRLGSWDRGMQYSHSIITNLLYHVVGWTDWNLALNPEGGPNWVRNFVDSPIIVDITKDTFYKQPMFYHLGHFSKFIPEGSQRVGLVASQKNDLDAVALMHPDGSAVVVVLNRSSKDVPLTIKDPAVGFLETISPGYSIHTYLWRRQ

Experiment [2] can be described thus: AP1 Signaling Pathway (AID 357).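 Note: ME-180 reporter cells stimulated with EGF at its EC50 level; % is set by controls: 0 for no effect and ±100 for the full control effect.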 Particulars: ME-180 AP-1-bla reporter, EGF-induced, beta-lactamase ratio, 5 h; at 7.69 µM (top of the series) unless noted. Put shortly: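 First, ME-180 AP-1-bla cells were cultured overnight at 37 °C in low-serum Opti-MEM. Next, titrated compounds with EC50 EGF were incubated 5 hours. Finally, CCF4 was added for 2.5 hours and the 460/530 nm ratio recorded.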

The target in experiment [3] is Cytochrome P450 1A2 (Homo sapiens) (UniProt P05177). The experiment is described as follows: p450-cyp1a2 (AID 410; calls by dose curve; note: potency is the fitted concentration of half-maximal effect). The conditions noted are these: recombinant CYP1A2, luciferin-ME demethylation, luminescence; series mostly up to 57 µM. Summed up:
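O-Demethylation of luciferin 6' methyl ether by human CYP1A2 is monitored as luciferase luminescence. Substrate sits at Km (100uM); enzyme is 20nM. Values are scaled to 57 uM furafylline as maximal inhibition.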

The nature of experiment [4]: NFAT Signaling Pathway (AID 444).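 Note: carbachol stimulus at about its EC50 of 1 µM final; % is set by controls: 0 for no effect and ±100 for the full control effect.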 Particulars: Jurkat NFAT-bla M1, carbachol, beta-lactamase ratio, 5 h; at 7.69 µM (top of the series) unless noted. Put shortly:
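Read-out: CCF4 FRET ratio (460 nm/530 nm) after 1 h RT dye loading, used for %activity and AC50 from titration series. Cells: Jurkat NFAT-β-lactamase/M1 line, treated with compound plus 1 uM carbachol for 5 h, 37 °C.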

Experiment [5] in a line: Stat Signaling Pathway (AID 446).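 Note: ME-180 cervical cancer cells given 40 pM IL-6 alongside compound; SIE-controlled beta-lactamase reporter measured as 460/530 nm FRET emission ratio; % is set by controls: 0 for no effect and ±100 for the full control effect.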 Particulars: ME-180 (cervical carcinoma) SIE beta-lactamase reporter, IL-6 stimulated, 5 h; at 7.69 µM (top of the series) unless noted. Put shortly:
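Normalization used AC90 stimulation (300 pM IL-6) and AC90 inhibition (125 nM pan-JAK inhibitor at 40 pM IL-6). The underlying signal is SIE-driven beta-lactamase in ME-180 cells after 5 h IL-6 exposure with compound.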

Experiment [6] has as its target Glucocorticoid receptor (Homo sapiens) (UniProt P04150). The experiment is described as follows: GR-EFC Redistribution (AID 451; calls by dose curve; note: potency is the fitted concentration of half-maximal effect). The conditions noted are these: CHO-K1 GR-EFC translocation, beta-gal luminescence, 2 h. Put shortly:
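Translocation of GR-ED fusion to nuclear EA restores b-gal, read by luminescence after 1 h room-temperature detection. Engineered CHO-K1 biosensor cells, 1,000/well, exposed 2 h at 37 C to titrations up to 46 uM final.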

Experiment [7] concerns the target Mitogen-activated protein kinase 10 (Mus musculus) (UniProt Q61831). Put plainly: JNK3 AlphaScreen Assay (AID 530).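 Note: kinase came from lysate of stimulated human HepG2 cells; signal reports phosphorylation of biotinylated GST-cJun 1-79 at Ser73 with 10 µM ATP; % is set by controls: 0 for no effect and ±100 for the full control effect.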 Particulars: JNK3 lysate, c-Jun phosphorylation; series mostly up to 57.1 µM. Summed up:
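qHTS titrations with 15 min compound pre-incubation before adding ATP (10 uM final). Read-out: AlphaScreen of Ser73-phosphorylated biotin-GST-cJun using HepG2 lysate JNK3 activated by IL-1β and TNFα.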
Background: Alpha assays give light when donor and acceptor beads are brought close together.

Experiment [8] addresses 3',5'-cyclic-AMP phosphodiesterase 4B (Homo sapiens) (UniProt Q07343). The experiment is described as follows: qHTS Assay for Inhibitors of PDE-IV (AID 607; active = well fitted activation curve with a large enough effect in the main read-out, with a control signal flat, not every such curve was filed as active; note: % of control where 0% means no effect). The conditions noted are these: HEK293 ACTOne CNG channel cells, membrane potential fluorescence; series mostly up to 22.9 µM. Put shortly: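 HEK293 ACTOne cells with CNG channel (1000/well), endogenous PDE4; membrane potential dye, compounds up to 22.9 uM final. Fluorescence Ex 535/Em 590; RO 20-1724 (100 uM final) as reference.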

In experiment [9] the target is Cytochrome P450 3A4 (Homo sapiens) (UniProt P08684). The experiment is described as follows: qHTS Assay for Activators of Cytochrome P450 3A4 (AID 885; active = well fitted curve in the direction sought with a large enough effect; an effect the other way counts as inactive or inconclusive; note: nearly all actives have a fitted effect of over 65% in size). Particulars: recombinant CYP3A4, Luciferin-PPXE luminescence, 60 min; series mostly up to 57.1 µM. Put shortly: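 Human CYP3A4 dealkylates Luciferin-PPXE to luciferin, which luciferase detection converts to light. Substrate was at its KM (25uM), buffer 200mM KPO4, reaction 60 min at RT.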
Sequence of Cytochrome P450 3A4 (Homo sapiens) (P08684 whole entry, looked up): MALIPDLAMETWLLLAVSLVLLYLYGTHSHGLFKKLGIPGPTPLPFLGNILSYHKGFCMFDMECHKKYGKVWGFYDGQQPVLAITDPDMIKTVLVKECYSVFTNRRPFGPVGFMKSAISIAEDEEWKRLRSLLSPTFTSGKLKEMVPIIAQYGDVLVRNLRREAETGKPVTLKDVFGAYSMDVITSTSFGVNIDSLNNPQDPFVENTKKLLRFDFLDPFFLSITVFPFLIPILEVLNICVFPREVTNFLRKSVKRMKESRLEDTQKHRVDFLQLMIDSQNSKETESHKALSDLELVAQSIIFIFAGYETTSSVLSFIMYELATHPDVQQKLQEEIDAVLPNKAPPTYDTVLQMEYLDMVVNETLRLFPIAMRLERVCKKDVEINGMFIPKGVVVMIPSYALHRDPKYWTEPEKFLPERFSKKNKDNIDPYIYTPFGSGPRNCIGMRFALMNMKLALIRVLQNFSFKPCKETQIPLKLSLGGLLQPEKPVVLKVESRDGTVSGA
(In general: qHTS replaces the single test concentration by a dilution series.)

Experiment [10] in a line: Primary qHTS for small molecule stabilizers of the endoplasmic reticulum resident proteome: Secreted ER Calcium Modulated Protein (SERCaMP) assay (AID 1508630; active = well fitted curve in the direction sought with a large enough effect; an effect the other way counts as inactive or inconclusive; note: % is set by controls: 0 for no effect and ±100 for the full control effect). The conditions noted are these: SH-SY5Y GLuc-SERCaMP (Gaussia luciferase released on ER calcium loss) secretion, thapsigargin, luminescence; series mostly up to 38.4 µM. Summed up: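 The SH-SY5Y reporter protocol was run at 3 concentrations up to 38.3 uM (primary) or 11 concentrations (follow-up): 16 h compound, 100 nM thapsigargin for 4 h, then extracellular luciferase luminescence.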

Experiment [11] has as its target Cytochrome P450 3A4 (Homo sapiens) (UniProt P08684). The experiment is described as follows: qHTS Assay for Inhibitors and Substrates of Cytochrome P450 3A4 (AID 884; active = well fitted curve in the direction sought with a large enough effect; an effect the other way counts as inactive or inconclusive; note: nearly all actives have a fitted effect of over 50% in size; note: potency is the fitted concentration of half-maximal effect). The conditions noted are these: recombinant CYP3A4, Luciferin-PPXE luminescence; series mostly up to 57.1 µM. Put shortly: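 Luminescent readout of luciferin produced by CYP3A4 (20 nM) dealkylation of Luciferin-PPXE, 25 uM (its KM). NADPH-driven reaction ran 60 min at RT after 10 min compound preincubation; data scaled to 57 uM ketoconazole as 100% inhibition.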

Sequence of Glucocorticoid receptor (Homo sapiens) (P04150 whole entry, looked up, the tested form may be a part): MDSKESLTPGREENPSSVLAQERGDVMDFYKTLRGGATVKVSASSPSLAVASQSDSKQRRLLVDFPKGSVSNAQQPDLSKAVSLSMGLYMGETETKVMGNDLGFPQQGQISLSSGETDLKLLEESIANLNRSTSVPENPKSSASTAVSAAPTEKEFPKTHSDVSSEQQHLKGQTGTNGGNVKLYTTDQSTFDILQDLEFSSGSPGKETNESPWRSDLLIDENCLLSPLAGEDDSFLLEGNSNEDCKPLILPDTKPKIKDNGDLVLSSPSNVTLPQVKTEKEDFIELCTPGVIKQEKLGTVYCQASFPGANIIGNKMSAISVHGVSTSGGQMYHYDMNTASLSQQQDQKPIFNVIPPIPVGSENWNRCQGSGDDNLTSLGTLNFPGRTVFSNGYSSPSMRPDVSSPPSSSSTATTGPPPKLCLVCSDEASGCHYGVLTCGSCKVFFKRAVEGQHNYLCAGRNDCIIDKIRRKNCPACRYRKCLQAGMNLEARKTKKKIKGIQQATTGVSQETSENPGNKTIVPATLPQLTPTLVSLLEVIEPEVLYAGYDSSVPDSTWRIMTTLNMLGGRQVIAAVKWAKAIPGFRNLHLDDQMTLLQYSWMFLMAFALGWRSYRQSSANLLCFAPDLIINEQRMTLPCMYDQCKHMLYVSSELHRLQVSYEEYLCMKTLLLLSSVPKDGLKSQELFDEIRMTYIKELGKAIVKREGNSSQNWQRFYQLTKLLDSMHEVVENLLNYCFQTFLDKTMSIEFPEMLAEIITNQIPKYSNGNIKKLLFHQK
Sequence of 3',5'-cyclic-AMP phosphodiesterase 4B (Homo sapiens) (Q07343 whole entry, looked up): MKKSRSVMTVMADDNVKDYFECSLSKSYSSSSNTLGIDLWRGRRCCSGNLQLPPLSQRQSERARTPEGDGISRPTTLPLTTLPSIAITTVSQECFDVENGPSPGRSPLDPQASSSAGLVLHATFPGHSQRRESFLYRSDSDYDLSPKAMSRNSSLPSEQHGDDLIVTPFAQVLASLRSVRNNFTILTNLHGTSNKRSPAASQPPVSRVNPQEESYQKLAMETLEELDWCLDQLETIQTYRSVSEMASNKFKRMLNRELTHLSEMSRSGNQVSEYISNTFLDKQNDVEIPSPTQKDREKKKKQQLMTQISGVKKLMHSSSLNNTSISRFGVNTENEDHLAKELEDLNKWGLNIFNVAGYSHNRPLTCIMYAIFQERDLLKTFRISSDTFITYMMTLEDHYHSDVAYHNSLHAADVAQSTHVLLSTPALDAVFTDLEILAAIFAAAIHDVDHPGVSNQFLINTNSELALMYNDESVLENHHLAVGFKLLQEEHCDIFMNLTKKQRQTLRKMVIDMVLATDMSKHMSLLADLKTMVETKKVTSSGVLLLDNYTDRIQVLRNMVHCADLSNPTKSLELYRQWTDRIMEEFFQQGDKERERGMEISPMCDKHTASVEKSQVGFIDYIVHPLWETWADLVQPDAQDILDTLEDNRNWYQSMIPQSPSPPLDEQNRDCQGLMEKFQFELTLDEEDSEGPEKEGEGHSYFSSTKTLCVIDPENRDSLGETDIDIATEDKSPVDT
Sequence of Cytochrome P450 1A2 (Homo sapiens) (P05177 whole entry, looked up): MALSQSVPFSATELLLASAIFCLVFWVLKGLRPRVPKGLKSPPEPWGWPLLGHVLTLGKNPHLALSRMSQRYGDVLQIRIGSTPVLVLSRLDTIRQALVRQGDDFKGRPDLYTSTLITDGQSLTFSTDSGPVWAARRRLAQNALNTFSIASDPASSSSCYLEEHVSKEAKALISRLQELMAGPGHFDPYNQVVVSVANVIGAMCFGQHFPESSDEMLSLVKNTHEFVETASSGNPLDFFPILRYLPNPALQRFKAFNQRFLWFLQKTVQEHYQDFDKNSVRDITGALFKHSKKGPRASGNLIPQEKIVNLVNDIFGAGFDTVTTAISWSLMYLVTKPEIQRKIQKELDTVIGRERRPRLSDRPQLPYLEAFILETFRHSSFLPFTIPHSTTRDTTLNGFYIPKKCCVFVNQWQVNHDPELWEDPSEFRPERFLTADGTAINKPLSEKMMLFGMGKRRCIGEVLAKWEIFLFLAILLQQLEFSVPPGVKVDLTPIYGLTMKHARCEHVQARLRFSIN

`COc1ccc(NC(=O)N2CCCC3(CCN(C(=O)c4cccn4C)CC3)C2)cc1`: the Potency is > 11.4 µM in experiment [1], 25.1 µM (active) in experiment [3] and > 46 µM in [6]. For the same molecule, the results for the activity change, negative = inhibition in experiment [2] and in [4] were -2.59% and -20.9%, respectively. Besides, the activity, negative = inhibition in [5] was -3.06%. Moreover, the Potency result in experiment [7], in experiment [8] and in experiment [9] was “inactive” each time. In experiment [10], the result was inactive.
Consider `O=C(c1ccncc1)N1CCC[C@@]2(CCN(c3ccccc3)C2)C1`, for which the figures for the Potency in experiment [1], in experiment [6] and in experiment [11] were > 11.4 µM, > 46 µM and 3.16 µM (active), respectively. In addition, the figures for the activity change, negative = inhibition in experiment [2] and in experiment [4] were -9.5% and -16.6%, respectively. In addition, the Potency result in experiment [3], in experiment [7], in experiment [8] and in [9] was “inactive” throughout. In addition, the activity, negative = inhibition in experiment [5] is 3.29%. Moreover, the outcome in experiment [10] was inactive.
On to `O=S(=O)(c1ccccc1)N1CCC[C@@]2(CCN(c3cccc(-c4ccccc4)c3)C2)C1`, for which the Potency was > 11.4 µM in experiment [1], 15.8 µM (active) in experiment [3] and > 46 µM in experiment [6]. Further, the activity change, negative = inhibition was -23.9% in [2] and -13.7% in experiment [4]. In addition, the activity, negative = inhibition in [5] was -8.6%. In addition, the Potency entry in experiment [7], in experiment [8] and in experiment [9] was “inactive” in each case. Also, the result in experiment [10] was inactive.
Consider `O=C(c1cnccn1)N1CCC2(CC1)CCN(c1ccccc1)CC2`, for which the Potency is > 11.4 µM in [1] and > 46 µM in [6]. Also, the activity change, negative = inhibition was -3.01% in experiment [2] and 9.49% in experiment [4]. In addition, the Potency result in experiment [3], in [7], in experiment [8] and in experiment [11] was “inactive” each time. In experiment [5], the activity, negative = inhibition was -24.3%. For the same molecule, the result in experiment [10] was inactive.
Regarding `COc1cccc(Cn2c(=O)c(-c3cccc(C#N)c3)nc3cnc(Nc4ccccc4)nc32)c1`, the values for the Potency in experiment [1] and in [6] were > 11.4 µM and > 46 µM, respectively. In addition, the activity change, negative = inhibition was -3.95% in experiment [2] and -12.1% in [4]. The Potency entry in experiment [3], in [7], in [8] and in [9] was “inactive” each time. Besides, in experiment [5], the activity, negative = inhibition was -14.2%. Moreover, the outcome in [10] was inactive.
For the molecule `COc1ccc(NC(=O)N2CC3(CCN(C(=O)c4ccncc4)CC3)C2)cc1`, the Potency in experiment [1] is > 11.4 µM; in experiment [6] it was > 46 µM. In addition, the results for the activity change, negative = inhibition in [2] and in experiment [4] were 0.578% and 10.9%, respectively. Moreover, the Potency entry in experiment [3], in [7], in experiment [8] and in [9] was “inactive” in each case. In addition, the activity, negative = inhibition in experiment [5] was 6.73%. Also, the outcome in [10] was inactive.
Turning to `O=C(c1cnccn1)N1CCC[C@@]2(CCN(Cc3ccncc3)C2)C1`, the values for the Potency in experiment [1], in [3] and in [6] were > 11.4 µM, 15.8 µM (active) and > 46 µM, respectively. For the same molecule, the activity change, negative = inhibition was -3.77% in experiment [2] and 7.13% in experiment [4]. Moreover, in experiment [5], the activity, negative = inhibition was -5.95%. The Potency entry in [7], in experiment [8] and in experiment [9] was “inactive” each time. In [10], the result was inactive.
